Of roughly 7,900 targets only a part is listed; those with a hit were picked by preference. About 0.6% of all pairs of compound and target were hits. Unmarked numbers belong to inactive results.
Key:
Test in all cases: log2 fold change, soluble protein after heating vs DMSO (PISA); higher = thermal stabilisation; K562 cells, 10 uM, 30 min; active = over 0.2 and 3.5 SD of the protein, either way, in both replicates (recomputed)
bafetinib = compound: Cc1ccc(NC(=O)c2ccc(CN3CC[C@H](N(C)C)C3)c(C(F)(F)F)c2)cc1Nc1nccc(-c2cncnc2)n1 [bafetinib]
Method in brief: (§1)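 Values are thermal stability changes relative to control samples and are taken from duplicates. They are stated as log2 fold changes. Before quantification by TMTpro 16plex LC-MS/MS with equalised channel sums, K562 cells at 2×10^6 cells/mL were treated with 10 μM compound for 30 min, heated in aliquots for 3 min across 48°C-58°C, pooled, extracted in PBS with 0.5% NP-40 at 4°C, and centrifuged at 21,000xg for 90 min to give the soluble supernatant.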

[1] = compound: Cc1cccc(CC(=O)N2CCc3c2ccc(-c2cn(C)c4ncnc(N)c24)c3F)n1
Method in brief: as §1

nilotinib = compound: Cc1cn(-c2cc(NC(=O)c3ccc(C)c(Nc4nccc(-c5cccnc5)n4)c3)cc(C(F)(F)F)c2)cn1 [nilotinib]
Method in brief: as §1

[2] = compound: Cc1nc(Nc2n[nH]c3c2CN(C(=O)N[C@H](CN(C)C)c2ccccc2)C3(C)C)c2sccc2n1
Method in brief: as §1

dasatinib = compound: Cc1nc(Nc2ncc(C(=O)Nc3c(C)cccc3Cl)s2)cc(N2CCN(CCO)CC2)n1 [dasatinib]
Method in brief: as §1

[3] = compound: Cc1ncc(-c2ccnc(Nc3ccc(S(C)(=O)=O)cc3)n2)n1C(C)C
Method in brief: as §1

[4] = compound: Cn1cc(-c2ccc3c(c2)CCN3C(=O)Cc2cccc(C(F)(F)F)c2)c2c(N)ncnc21
Method in brief: as §1

[5] = compound: Cn1cc(-c2ccc3nnc(C(F)(F)c4ccc5ncccc5c4)n3n2)cn1
Method in brief: as §1

tipifarnib = compound: Cn1cncc1[C@@](N)(c1ccc(Cl)cc1)c1ccc2c(c1)c(-c1cccc(Cl)c1)cc(=O)n2C [tipifarnib]
Method in brief: as §1

mubritinib = compound: FC(F)(F)c1ccc(/C=C/c2nc(COc3ccc(CCCCn4ccnn4)cc3)co2)cc1 [mubritinib]
Method in brief: as §1

Chain of UniProt Q15054 (Q15054 whole entry, looked up): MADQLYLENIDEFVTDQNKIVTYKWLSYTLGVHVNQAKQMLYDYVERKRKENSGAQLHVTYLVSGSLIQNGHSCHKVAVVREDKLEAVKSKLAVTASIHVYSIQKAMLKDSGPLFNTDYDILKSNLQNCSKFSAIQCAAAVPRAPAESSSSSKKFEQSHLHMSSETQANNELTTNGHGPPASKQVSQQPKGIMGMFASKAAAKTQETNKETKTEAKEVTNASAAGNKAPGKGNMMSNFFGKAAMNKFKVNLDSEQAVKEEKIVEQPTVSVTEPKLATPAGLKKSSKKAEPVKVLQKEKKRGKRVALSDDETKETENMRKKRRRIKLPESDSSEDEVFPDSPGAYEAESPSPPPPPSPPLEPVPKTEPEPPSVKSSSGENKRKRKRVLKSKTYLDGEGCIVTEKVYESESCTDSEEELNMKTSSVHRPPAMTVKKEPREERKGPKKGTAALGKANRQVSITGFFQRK
Chain of UniProt P50897 (P50897 whole entry, looked up): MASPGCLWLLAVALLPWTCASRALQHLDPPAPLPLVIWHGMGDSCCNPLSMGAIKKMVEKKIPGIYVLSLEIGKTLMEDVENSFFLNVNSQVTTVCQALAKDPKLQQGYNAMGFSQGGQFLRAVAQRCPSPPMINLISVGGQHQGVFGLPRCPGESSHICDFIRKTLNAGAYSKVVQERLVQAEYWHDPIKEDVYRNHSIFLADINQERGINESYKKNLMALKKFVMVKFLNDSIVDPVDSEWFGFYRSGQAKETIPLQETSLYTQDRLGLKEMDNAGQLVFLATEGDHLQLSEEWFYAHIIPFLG
Chain of UniProt Q5JVF3 (Q5JVF3 whole entry, looked up): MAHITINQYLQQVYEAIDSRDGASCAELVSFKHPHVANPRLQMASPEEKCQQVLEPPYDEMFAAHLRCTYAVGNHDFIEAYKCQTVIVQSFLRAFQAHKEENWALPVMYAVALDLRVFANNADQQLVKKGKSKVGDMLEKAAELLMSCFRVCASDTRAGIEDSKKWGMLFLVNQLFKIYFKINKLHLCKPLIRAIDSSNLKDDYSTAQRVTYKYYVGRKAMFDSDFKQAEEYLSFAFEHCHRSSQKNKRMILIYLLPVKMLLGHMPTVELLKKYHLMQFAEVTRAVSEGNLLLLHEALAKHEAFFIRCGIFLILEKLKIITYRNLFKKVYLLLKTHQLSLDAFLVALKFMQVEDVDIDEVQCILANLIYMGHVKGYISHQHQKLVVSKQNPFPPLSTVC
Chain of UniProt P49643 (P49643 whole entry, looked up): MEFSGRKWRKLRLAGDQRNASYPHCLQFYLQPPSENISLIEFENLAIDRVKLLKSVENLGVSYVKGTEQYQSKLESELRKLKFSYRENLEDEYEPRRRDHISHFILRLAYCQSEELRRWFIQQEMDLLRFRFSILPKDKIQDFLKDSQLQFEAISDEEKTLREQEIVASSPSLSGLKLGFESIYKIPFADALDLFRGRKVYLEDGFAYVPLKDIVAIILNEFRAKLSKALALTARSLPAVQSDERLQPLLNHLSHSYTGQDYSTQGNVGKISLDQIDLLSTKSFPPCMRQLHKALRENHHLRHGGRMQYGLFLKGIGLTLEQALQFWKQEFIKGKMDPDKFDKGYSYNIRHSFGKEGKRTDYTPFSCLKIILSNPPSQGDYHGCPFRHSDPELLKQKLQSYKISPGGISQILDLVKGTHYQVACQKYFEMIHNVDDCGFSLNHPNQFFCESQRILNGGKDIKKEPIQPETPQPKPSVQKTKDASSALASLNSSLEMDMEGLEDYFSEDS
Chain of UniProt Q9NW08 (Q9NW08 whole entry, looked up): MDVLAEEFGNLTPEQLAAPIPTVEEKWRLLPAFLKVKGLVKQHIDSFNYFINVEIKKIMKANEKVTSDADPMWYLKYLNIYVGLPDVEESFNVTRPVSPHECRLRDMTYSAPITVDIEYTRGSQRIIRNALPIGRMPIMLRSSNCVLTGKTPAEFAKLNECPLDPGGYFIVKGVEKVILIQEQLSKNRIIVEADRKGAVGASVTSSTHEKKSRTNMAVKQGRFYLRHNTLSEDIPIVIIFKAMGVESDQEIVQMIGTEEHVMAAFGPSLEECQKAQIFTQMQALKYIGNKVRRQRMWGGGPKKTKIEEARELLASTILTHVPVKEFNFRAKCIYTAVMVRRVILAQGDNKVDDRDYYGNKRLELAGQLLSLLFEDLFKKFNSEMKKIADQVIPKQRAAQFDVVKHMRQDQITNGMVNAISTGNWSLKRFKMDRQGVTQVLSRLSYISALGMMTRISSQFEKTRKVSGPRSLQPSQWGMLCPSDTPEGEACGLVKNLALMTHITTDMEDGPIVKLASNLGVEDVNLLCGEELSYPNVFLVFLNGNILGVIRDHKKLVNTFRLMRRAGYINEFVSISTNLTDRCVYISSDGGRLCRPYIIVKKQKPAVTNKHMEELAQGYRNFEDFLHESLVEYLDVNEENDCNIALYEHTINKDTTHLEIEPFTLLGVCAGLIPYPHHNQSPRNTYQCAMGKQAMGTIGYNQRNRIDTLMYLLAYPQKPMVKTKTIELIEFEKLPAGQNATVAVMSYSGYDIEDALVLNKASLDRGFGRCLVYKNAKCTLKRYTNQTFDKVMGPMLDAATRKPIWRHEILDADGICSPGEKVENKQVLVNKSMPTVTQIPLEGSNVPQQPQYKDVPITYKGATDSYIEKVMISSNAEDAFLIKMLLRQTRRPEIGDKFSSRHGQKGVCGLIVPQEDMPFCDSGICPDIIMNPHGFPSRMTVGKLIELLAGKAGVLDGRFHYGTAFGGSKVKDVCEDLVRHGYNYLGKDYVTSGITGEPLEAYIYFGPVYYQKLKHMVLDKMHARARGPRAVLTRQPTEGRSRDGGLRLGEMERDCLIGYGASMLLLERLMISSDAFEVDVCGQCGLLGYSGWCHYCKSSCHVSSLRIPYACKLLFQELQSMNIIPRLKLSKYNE
Chain of UniProt O43242 (O43242 whole entry, looked up): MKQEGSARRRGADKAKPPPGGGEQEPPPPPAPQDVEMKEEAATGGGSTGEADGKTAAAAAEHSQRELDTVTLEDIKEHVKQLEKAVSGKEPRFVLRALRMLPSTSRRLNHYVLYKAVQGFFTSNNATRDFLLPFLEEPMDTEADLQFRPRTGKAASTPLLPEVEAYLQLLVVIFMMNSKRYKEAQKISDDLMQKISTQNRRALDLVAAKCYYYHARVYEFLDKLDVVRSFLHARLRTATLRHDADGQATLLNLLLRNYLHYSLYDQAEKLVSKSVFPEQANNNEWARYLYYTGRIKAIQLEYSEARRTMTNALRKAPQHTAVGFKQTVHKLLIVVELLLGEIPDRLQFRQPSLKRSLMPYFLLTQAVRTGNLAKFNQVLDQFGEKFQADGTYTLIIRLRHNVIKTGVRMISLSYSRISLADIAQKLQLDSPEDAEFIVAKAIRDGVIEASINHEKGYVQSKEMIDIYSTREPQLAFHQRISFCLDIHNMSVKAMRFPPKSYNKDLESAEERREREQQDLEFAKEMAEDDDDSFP
Chain of UniProt P31323 (P31323 whole entry, looked up): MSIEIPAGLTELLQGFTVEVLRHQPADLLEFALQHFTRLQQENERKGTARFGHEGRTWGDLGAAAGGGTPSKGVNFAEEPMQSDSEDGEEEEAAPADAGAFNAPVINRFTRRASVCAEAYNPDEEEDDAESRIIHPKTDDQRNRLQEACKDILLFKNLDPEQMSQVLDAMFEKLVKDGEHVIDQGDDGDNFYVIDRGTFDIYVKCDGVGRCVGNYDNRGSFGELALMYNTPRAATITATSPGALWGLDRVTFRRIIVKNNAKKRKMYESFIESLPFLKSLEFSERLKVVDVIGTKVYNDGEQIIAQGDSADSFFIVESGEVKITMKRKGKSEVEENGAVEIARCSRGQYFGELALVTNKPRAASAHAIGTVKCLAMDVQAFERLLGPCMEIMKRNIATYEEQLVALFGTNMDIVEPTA
Chain of UniProt P53609 (P53609 whole entry, looked up): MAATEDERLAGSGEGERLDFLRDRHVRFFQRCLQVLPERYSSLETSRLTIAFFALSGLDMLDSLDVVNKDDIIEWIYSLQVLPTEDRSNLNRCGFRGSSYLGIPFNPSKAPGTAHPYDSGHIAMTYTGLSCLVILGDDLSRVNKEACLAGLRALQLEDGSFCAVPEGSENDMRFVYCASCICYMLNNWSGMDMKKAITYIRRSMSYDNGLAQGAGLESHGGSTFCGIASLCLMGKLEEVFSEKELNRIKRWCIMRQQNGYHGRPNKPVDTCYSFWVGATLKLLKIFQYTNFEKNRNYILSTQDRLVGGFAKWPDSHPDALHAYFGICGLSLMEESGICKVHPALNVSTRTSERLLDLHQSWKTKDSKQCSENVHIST
Chain of UniProt Q00577 (Q00577 whole entry, looked up): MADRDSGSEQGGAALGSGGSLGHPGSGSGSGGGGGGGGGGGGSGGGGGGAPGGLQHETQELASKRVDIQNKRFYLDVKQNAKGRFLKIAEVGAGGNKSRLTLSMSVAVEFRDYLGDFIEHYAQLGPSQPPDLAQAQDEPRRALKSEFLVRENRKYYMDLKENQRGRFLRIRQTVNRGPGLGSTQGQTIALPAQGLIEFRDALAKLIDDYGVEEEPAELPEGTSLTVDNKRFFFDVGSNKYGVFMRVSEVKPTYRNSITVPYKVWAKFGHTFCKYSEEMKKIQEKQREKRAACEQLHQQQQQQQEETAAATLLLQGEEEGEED
Chain of UniProt Q9Y478 (Q9Y478 whole entry, looked up): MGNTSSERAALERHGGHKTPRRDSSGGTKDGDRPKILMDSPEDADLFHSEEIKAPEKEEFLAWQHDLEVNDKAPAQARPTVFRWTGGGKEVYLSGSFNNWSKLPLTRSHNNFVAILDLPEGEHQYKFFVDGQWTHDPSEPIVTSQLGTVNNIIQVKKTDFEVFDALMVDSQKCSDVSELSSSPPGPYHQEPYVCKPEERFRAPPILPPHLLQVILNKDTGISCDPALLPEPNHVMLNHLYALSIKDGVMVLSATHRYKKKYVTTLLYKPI

Which log2 fold change (bafetinib) does the source give for PTDSS1 (UniProt P48651) here?
The log2 fold change was -0.125.

What about the log2 fold change [1] of the same target?
The log2 fold change was 0.092.

And the log2 fold change (nilotinib)?
Its log2 fold change is -0.166.

And the log2 fold change [2]?
The log2 fold change was 0.084.

What about the log2 fold change (dasatinib) of the same target?
Its log2 fold change is -0.002.

What about the log2 fold change [3] of the same target?
The log2 fold change was 0.017.

What about the log2 fold change [4] of the same target?
The log2 fold change was -0.089.

And the log2 fold change [5]?
Its log2 fold change is 0.042.

What about the log2 fold change (tipifarnib) of the same target?
Its log2 fold change is 0.018.

And the log2 fold change (mubritinib)?
The log2 fold change was -0.074.

What does the source list for PRKAR2B (UniProt P31323)?
log2 fold change (bafetinib): -0.022; log2 fold change [1]: 0.133; log2 fold change (nilotinib): 0.012; log2 fold change [2]: -1.23 (active); log2 fold change (dasatinib): -0.078; log2 fold change [3]: -0.16; log2 fold change [4]: 0.022; log2 fold change [5]: -0.07; log2 fold change (tipifarnib): -0.103; log2 fold change (mubritinib): 0.189

Which results are given for PSMC6 (UniProt P62333)?
log2 fold change (bafetinib): 0.069; log2 fold change [1]: 0.008; log2 fold change (nilotinib): -0.029; log2 fold change [2]: 0.069; log2 fold change (dasatinib): 0.039; log2 fold change [3]: -0.02; log2 fold change [4]: -0.068; log2 fold change [5]: 0.002; log2 fold change (tipifarnib): 0.104; log2 fold change (mubritinib): -0.048

PURA (UniProt Q00577) was tested. Which log2 fold change (bafetinib) did it give?
The log2 fold change was 0.108.

What about the log2 fold change [1] of the same target?
The log2 fold change was -0.089.

What about the log2 fold change (nilotinib) of the same target?
Its log2 fold change is 0.06.

And the log2 fold change [2]?
Its log2 fold change is 0.105.

And the log2 fold change (dasatinib)?
The log2 fold change was 0.335.

What about the log2 fold change [3] of the same target?
The log2 fold change was 0.017.

And the log2 fold change [4]?
Its log2 fold change is -0.382.

And the log2 fold change [5]?
The log2 fold change was -0.12.

What about the log2 fold change (tipifarnib) of the same target?
The log2 fold change was 0.207.

And the log2 fold change (mubritinib)?
The log2 fold change was -0.06.

How did the log2 fold change (bafetinib) turn out when PRKAB1 (UniProt Q9Y478) was run?
The log2 fold change was -0.154.

What about the log2 fold change [1] of the same target?
The log2 fold change was 0.006.

And the log2 fold change (nilotinib)?
The log2 fold change was -0.119.

What about the log2 fold change [2] of the same target?
The log2 fold change was -0.162.

What about the log2 fold change (dasatinib) of the same target?
Its log2 fold change is -0.037.

What about the log2 fold change [3] of the same target?
The log2 fold change was -0.007.

And the log2 fold change [4]?
Its log2 fold change is 0.04.

What about the log2 fold change [5] of the same target?
The log2 fold change was -0.026.

And the log2 fold change (tipifarnib)?
Its log2 fold change is 0.008.

What about the log2 fold change (mubritinib) of the same target?
Its log2 fold change is -0.104.

For PXK (UniProt Q7Z7A4), which log2 fold change (bafetinib) is on record?
Its log2 fold change is -0.01.

What about the log2 fold change [1] of the same target?
Its log2 fold change is 0.086.

What about the log2 fold change (nilotinib) of the same target?
Its log2 fold change is -0.026.

And the log2 fold change [2]?
Its log2 fold change is 0.025.

And the log2 fold change (dasatinib)?
The log2 fold change was 0.226.

What about the log2 fold change [3] of the same target?
The log2 fold change was 0.012.

What about the log2 fold change [4] of the same target?
Its log2 fold change is 0.029.

And the log2 fold change [5]?
Its log2 fold change is -0.106.

And the log2 fold change (tipifarnib)?
Its log2 fold change is -0.001.

And the log2 fold change (mubritinib)?
The log2 fold change was 0.098.

What does the source list for PPT1 (UniProt P50897)?
log2 fold change (bafetinib): -0.742 (active); log2 fold change [1]: 0.011; log2 fold change (nilotinib): 0.021; log2 fold change [2]: 0.02; log2 fold change (dasatinib): 0; log2 fold change [3]: -0.001; log2 fold change [4]: 0.006; log2 fold change [5]: 0.019; log2 fold change (tipifarnib): 0.025; log2 fold change (mubritinib): 0.027

Which log2 fold change (bafetinib) does the source give for PCID2 (UniProt Q5JVF3) here?
The log2 fold change was 0.07.

And the log2 fold change [1]?
Its log2 fold change is 0.078.

And the log2 fold change (nilotinib)?
Its log2 fold change is -0.013.

And the log2 fold change [2]?
Its log2 fold change is -0.061.

And the log2 fold change (dasatinib)?
The log2 fold change was -0.254.

And the log2 fold change [3]?
Its log2 fold change is -0.02.

What about the log2 fold change [4] of the same target?
The log2 fold change was 0.038.

And the log2 fold change [5]?
The log2 fold change was -0.036.

What about the log2 fold change (tipifarnib) of the same target?
Its log2 fold change is -0.071.

What about the log2 fold change (mubritinib) of the same target?
The log2 fold change was 0.109.

POLR2K (UniProt P53803) was tested. Which log2 fold change (bafetinib) did it give?
Its log2 fold change is -0.052.

And the log2 fold change [1]?
The log2 fold change was -0.057.

What about the log2 fold change (nilotinib) of the same target?
The log2 fold change was -0.021.

And the log2 fold change [2]?
The log2 fold change was 0.029.

And the log2 fold change (dasatinib)?
The log2 fold change was 0.081.

And the log2 fold change [3]?
The log2 fold change was 0.089.

What about the log2 fold change [4] of the same target?
Its log2 fold change is 0.006.

What about the log2 fold change [5] of the same target?
Its log2 fold change is 0.019.

And the log2 fold change (tipifarnib)?
Its log2 fold change is -0.036.

And the log2 fold change (mubritinib)?
Its log2 fold change is -0.008.

Which results are given for PTGR2 (UniProt Q8N8N7)?
log2 fold change (bafetinib): 0.084; log2 fold change [1]: -0.151; log2 fold change (nilotinib): 0.003; log2 fold change [2]: -0.215; log2 fold change (dasatinib): -0.025; log2 fold change [3]: 0.07; log2 fold change [4]: 0.112; log2 fold change [5]: 0.485 (active); log2 fold change (tipifarnib): 0.184; log2 fold change (mubritinib): -0.066

Which results are given for PRIM2 (UniProt P49643)?
log2 fold change (bafetinib): 0.007; log2 fold change [1]: -0.019; log2 fold change (nilotinib): -0.063; log2 fold change [2]: -0.06; log2 fold change (dasatinib): -0.128; log2 fold change [3]: 0.021; log2 fold change [4]: 0.015; log2 fold change [5]: 0.046; log2 fold change (tipifarnib): -0.018; log2 fold change (mubritinib): 0.101

What does the source list for POLR3B (UniProt Q9NW08)?
log2 fold change (bafetinib): 0.104; log2 fold change [1]: 0.045; log2 fold change (nilotinib): -0.111; log2 fold change [2]: -0.285; log2 fold change (dasatinib): -0.238; log2 fold change [3]: -0.028; log2 fold change [4]: -0.059; log2 fold change [5]: 0.089; log2 fold change (tipifarnib): -0.108; log2 fold change (mubritinib): -0.086

Which log2 fold change (bafetinib) does the source give for PGGT1B (UniProt P53609) here?
Its log2 fold change is -0.069.

And the log2 fold change [1]?
Its log2 fold change is -0.024.

What about the log2 fold change (nilotinib) of the same target?
Its log2 fold change is -0.007.

And the log2 fold change [2]?
Its log2 fold change is -0.059.

And the log2 fold change (dasatinib)?
The log2 fold change was 0.075.

And the log2 fold change [3]?
The log2 fold change was 0.009.

What about the log2 fold change [4] of the same target?
The log2 fold change was -0.027.

What about the log2 fold change [5] of the same target?
Its log2 fold change is 0.004.

And the log2 fold change (tipifarnib)?
Its log2 fold change is 0.134.

And the log2 fold change (mubritinib)?
The log2 fold change was 0.062.

How did the log2 fold change (bafetinib) turn out when POLD3 (UniProt Q15054) was run?
The log2 fold change was 0.846.

What about the log2 fold change [1] of the same target?
The log2 fold change was 0.058.

And the log2 fold change (nilotinib)?
Its log2 fold change is -0.014.

What about the log2 fold change [2] of the same target?
Its log2 fold change is -0.052.

And the log2 fold change (dasatinib)?
Its log2 fold change is -0.068.

What about the log2 fold change [3] of the same target?
Its log2 fold change is 0.096.

And the log2 fold change [4]?
The log2 fold change was 0.028.

What about the log2 fold change [5] of the same target?
The log2 fold change was 0.044.

What about the log2 fold change (tipifarnib) of the same target?
The log2 fold change was -0.01.

And the log2 fold change (mubritinib)?
The log2 fold change was 0.024.

PSMD3 (UniProt O43242) was tested. Which log2 fold change (bafetinib) did it give?
The log2 fold change was 0.129.

What about the log2 fold change [1] of the same target?
Its log2 fold change is 0.032.

What about the log2 fold change (nilotinib) of the same target?
The log2 fold change was 0.008.

What about the log2 fold change [2] of the same target?
The log2 fold change was 0.089.

What about the log2 fold change (dasatinib) of the same target?
Its log2 fold change is 0.004.

What about the log2 fold change [3] of the same target?
The log2 fold change was -0.012.

And the log2 fold change [4]?
Its log2 fold change is -0.064.

And the log2 fold change [5]?
The log2 fold change was -0.018.

And the log2 fold change (tipifarnib)?
Its log2 fold change is 0.025.

What about the log2 fold change (mubritinib) of the same target?
The log2 fold change was -0.019.

Source: the supplement of paper PMC10849652
